GPT2 inh: Primary qHTS assay for inhibitors of Glutamate pyruvate transaminase 2 (GPT2); Recombinant GPT2, coupled pyruvate oxidase/HRP Amplex Red fluorescence; Potency, µM (series often up to 57.7 µM), most hits filed as inhibitors; hit rate 0.25% among 100,000; AID 1671188, 2021; also: nearly all actives have a fitted effect of over 60% in size
Target sequence (Q8TD30 whole entry, looked up): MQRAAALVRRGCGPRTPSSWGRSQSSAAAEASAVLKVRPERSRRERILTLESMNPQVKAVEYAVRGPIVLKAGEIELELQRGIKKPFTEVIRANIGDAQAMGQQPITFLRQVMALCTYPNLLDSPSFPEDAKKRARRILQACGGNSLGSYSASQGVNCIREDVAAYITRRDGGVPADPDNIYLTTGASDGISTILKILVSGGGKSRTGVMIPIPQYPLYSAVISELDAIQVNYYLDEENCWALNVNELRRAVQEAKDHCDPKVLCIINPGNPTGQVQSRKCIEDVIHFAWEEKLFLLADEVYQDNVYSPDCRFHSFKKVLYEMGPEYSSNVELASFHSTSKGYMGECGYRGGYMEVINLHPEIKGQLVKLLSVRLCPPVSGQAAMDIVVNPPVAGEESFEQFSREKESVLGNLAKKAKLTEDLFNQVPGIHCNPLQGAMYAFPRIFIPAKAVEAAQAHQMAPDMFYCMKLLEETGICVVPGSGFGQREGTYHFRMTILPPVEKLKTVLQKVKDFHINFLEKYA
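Fluorescence of coupled pyruvate oxidase/HRP/Amplex Red system (50uM Amplex, 30 min, dark) reports pyruvate formed by GPT2. Enzyme reaction: 10ng/uL GPT2, 2mM L-alanine, 250uM a-KG, 30 min room temperature, pH 7.5; 50uM AOA control.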
NIH3T3 tox: Cytotoxic Profiling in NIH 3T3 Cell Line of Diverse Libraries Using Quantitative High-Throughput Screening; NIH 3T3 viability, CellTiter-Glo ATP luminescence, 48-72 h; Potency, µM (titrated, usually from 96.7 µM), actives largely listed as inhibitors; hit rate 4.3% among 94,000; also: nearly all actives have a fitted effect of over 55% in size
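Cytotoxicity is measured as loss of cellular ATP: NIH 3T3 cells (400/well) are exposed to compound for 48 or 72 hr at 37 °C, then CellTiter-Glo luminescence is imaged after 10 min at room temperature.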
HEK cytotox: Cytotoxic Profiling in HEK 293 Cell Line of Diverse Libraries Using Quantitative High-Throughput Screening; HEK 293 viability, ATP luminescence (CellTiter-Glo), 48-72 h; Potency, µM (highest dose often 115 µM), usual class: inhibitors; hit rate 6.6% among 94,000; also: nearly all actives have a fitted effect of over 60% in size
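CellTiter-Glo luminescence (cellular ATP) was read after 48 or 72 hr of compound exposure at 37 degree Celsius. Cells were HEK 293 plated at 250 cells/well.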
hNpr1 antagonist: Natriuretic polypeptide receptor (hNpr1) antagonism - Primary qHTS | Atrial natriuretic peptide receptor 1 (Homo sapiens), P16066 | HEK293 hNpr1 GloSensor cGMP, ANP-stimulated luminescence | Potency, µM (doses to about 46.3 µM), actives largely listed as inhibitors | hit rate 1.6% among 76,000 | AID 1347048, 2019; calls by dose curve; also: nearly all actives have a fitted effect of over 60% in size
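Compound pre-incubated 30 min at room temperature on GloSensor-loaded HEK293 cells stably carrying hNpr1 and the pGS-40F cGMP biosensor. Stimulation uses hNppA at 0.1 nM final; luminescence is taken at baseline and 20 min post-agonist.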
FLuc inh: Firefly luciferase inhibition profiling of diverse chemical library using quantitative high-throughput screening; purified P. pyralis luciferase, luminescence, biochemical; Luciferin 4-monooxygenase (Photinus pyralis), P08659; Potency, µM (doses to about 115 µM), most hits filed as inhibitors; hit rate 2.5% among 76,000; AID 1347043, 2019; also: nearly all actives have a fitted effect of over 65% in size
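Cell-free enzyme assay, 10nM P. pyralis luciferase, luciferin and ATP each at 10uM. Inhibition profiled over a 6-point titration, read as luminescence.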
Large screens that a line does not name were inactive. The list is not random: actives were taken first. Their share in the collection is about 10%. Unless noted, calls follow the shape of the dose curve; as a rule, active = well fitted curve in the direction sought with a large enough effect; inconclusive = small, poorly fitted or top-dose-only effect, or another doubt; inactive = no such curve, though single readings can be large; an effect the other way counts as inactive or inconclusive.

CN(C)c1ccc(CN2CCn3c(nn(-c4ccc(Cl)cc4)c3=O)C2)cc1	HEK cytotox inconclusive (no result: hNpr1 antagonist, FLuc inh)
Cc1ccc(C(=O)N2CCC3(CC2)N=C(c2cccc(Br)c2)NO3)cc1	NIH3T3 tox 16µM, HEK cytotox inconclusive, hNpr1 antagonist inconclusive
Cc1noc2c(NCCN(C)C)cc(-c3cccc(C(F)(F)F)c3)nc12	NIH3T3 tox 32µM, HEK cytotox 32µM
COc1ccc(NC(=O)C2=NO[C@@H]3CN(c4cccnc4)C[C@H]23)cc1	NIH3T3 tox inconclusive, HEK cytotox inconclusive, hNpr1 antagonist inconclusive, FLuc inh 35µM
COc1ccccc1CN1CCNc2cc(-c3ccnc(C)c3)ncc2C1	NIH3T3 tox inconclusive, HEK cytotox 89µM, FLuc inh 71µM
COc1cc(Cl)c(C)cc1NC(=O)Cn1cccc1-c1nc(-c2ccc3c(c2)OCO3)no1	none
CC(=O)Nc1cc(C2CC2)nn1C	none (no result: hNpr1 antagonist, FLuc inh)
CCc1cccc(NC(=O)c2ccc3c(c2)N(CC)C2CCCCN2C3=O)c1 (stereo not drawn)	NIH3T3 tox inconclusive, HEK cytotox inconclusive
Clc1cccc(-c2ccc(CNc3ncncn3)o2)c1	NIH3T3 tox inconclusive, HEK cytotox 31.6µM, hNpr1 antagonist inconclusive, FLuc inh inconclusive
CNC(=O)c1cc(-c2cnc(OC)nc2)cc2c1OCCN2Cc1cccnc1	NIH3T3 tox inconclusive
Cc1ccc(-c2nc(C(=O)NCc3ccc(Cl)cc3)no2)cc1	none
Clc1ccc(-c2cnc([C@@H]3COCCN3Cc3c[nH]c4ccccc34)[nH]2)s1	NIH3T3 tox 79µM, HEK cytotox 71µM, hNpr1 antagonist inconclusive
O=C(C1CCCC1)N1CCC(C(=O)N2CCCC2c2ccccn2)CC1 (stereo not drawn)	none
COc1cccc(CNC(=O)c2ccc3nc(-c4cccnc4)oc3c2)c1	NIH3T3 tox inconclusive (no result: hNpr1 antagonist, FLuc inh)
OC1(CN2CCN(C(c3ccccc3)c3ccccc3)CC2)CNCCOC1 (stereo not drawn)	NIH3T3 tox inconclusive, HEK cytotox inconclusive
O=C(NCc1cccnc1)c1cc(-c2ccccc2F)cc2c1OCCN2Cc1cccnc1	GPT2 inh inconclusive, NIH3T3 tox inconclusive, HEK cytotox inconclusive
CC(C)(C)CN1CCOC[C@H]1c1ncc(-c2ccc(F)cc2F)[nH]1	NIH3T3 tox inconclusive, HEK cytotox inconclusive
Cc1ccc(-n2c(C3CCN(C(=O)c4ccco4)CC3)n[nH]c2=O)cc1	NIH3T3 tox 22.4µM
COc1cccc(CN2C(=O)OC3(CCN(C(C)=O)CC3)C2(C)c2cccnc2)c1 (stereo not drawn)	NIH3T3 tox 89µM
CCN1CC2(CCN(C(=O)CC(Cc3ccccc3)c3ccco3)CC2)CC1=O (stereo not drawn)	NIH3T3 tox inconclusive, HEK cytotox inconclusive
COc1cccc(-c2ccc(CN3CCCC(NC(=O)Cc4ccc(F)cc4)C3)cc2)c1 (stereo not drawn)	NIH3T3 tox inconclusive, HEK cytotox 32µM (no result: GPT2 inh, hNpr1 antagonist, FLuc inh)
Cc1ccc(CN2CCOC[C@H](Oc3ccc(C(F)(F)F)cc3)C2)cc1	NIH3T3 tox 79.4µM, HEK cytotox 100µM
CC(=O)N(C)CCc1noc(C2CN(C(=O)COc3ccccc3)C2)n1	none
CN(Cc1ccc(-c2ccccc2)cc1)S(C)(=O)=O	NIH3T3 tox inconclusive, HEK cytotox inconclusive, FLuc inh 14µM
CCc1nc2c(c(-c3ccc(Cl)cc3)n1)CCN(Cc1ccns1)CC2	none
COc1ccc(C(=O)NC[C@H]2Cn3c(-c4ccc(F)cc4)cnc3CO2)cc1	NIH3T3 tox inconclusive, HEK cytotox inconclusive, hNpr1 antagonist inconclusive
COCCNc1cc2c(cn1)CN(Cc1ccccc1)CCN2	NIH3T3 tox inconclusive, HEK cytotox inconclusive, FLuc inh inconclusive
CCCC(O)CN1CCC(=O)N(CCOC)Cc2cc(F)ccc21 (stereo not drawn)	HEK cytotox inconclusive (no result: GPT2 inh, hNpr1 antagonist, FLuc inh)
O=C1COCC2(CN(Cc3cc(F)ccc3F)C2)CN1Cc1ccccc1	HEK cytotox 100µM
COC(=O)c1cccc(NC(=S)N[C@H]2CO[C@H]3[C@@H]2OC[C@@H]3n2cc(CC3CCCCC3)nn2)c1	NIH3T3 tox inconclusive, HEK cytotox 39.8µM, hNpr1 antagonist inconclusive
C=CCOc1c(OC)ccc2c1CN(Cc1ccccc1)C(=O)CCN2CC(O)Cc1ccccc1 (stereo not drawn)	NIH3T3 tox inconclusive, HEK cytotox 50µM (no result: GPT2 inh, hNpr1 antagonist, FLuc inh)
CCN1c2cc(C(=O)Nc3ccccc3C(=O)OC)ccc2C(=O)N2CCCCCC21 (stereo not drawn)	NIH3T3 tox 20µM, HEK cytotox inconclusive
CC(C)NC(=O)C[C@@H]1O[C@H](CNC(=O)NC(C)C)[C@@H](O)[C@H]1O	none
COc1ccccc1-c1cccc(CN2CCCC(C(=O)N3CCN(C(C)=O)CC3)C2)c1 (stereo not drawn)	HEK cytotox inconclusive (no result: hNpr1 antagonist, FLuc inh)
O=C(NC1CCCCC1)c1nc2sccn2c1-c1ccccc1	NIH3T3 tox inconclusive, HEK cytotox 63µM (no result: hNpr1 antagonist, FLuc inh)
O=c1cc(N2CCOCC2)oc2c(N3CCOCC3)nccc12	NIH3T3 tox 39.8µM, HEK cytotox inconclusive
CC(C)(C)C(=O)NCCNC(=O)c1ccc(-c2cccc(C(F)(F)F)c2)cc1	NIH3T3 tox inconclusive, HEK cytotox 28µM (no result: GPT2 inh, hNpr1 antagonist, FLuc inh)
Cc1nn(-c2ccccc2)c2c1C(C)N(CC1CN(C(=O)c3ccc(Cl)cc3)C1)C2=O (stereo not drawn)	NIH3T3 tox 35µM, HEK cytotox inconclusive (no result: GPT2 inh, hNpr1 antagonist, FLuc inh)
CC(C)(C)c1[nH]nc2c1C(c1ccnc3ccccc13)CC(=O)N2 (stereo not drawn)	NIH3T3 tox 31.6µM
O=C1NC(=NC2CCCC2)C2(CCN(Cc3ccc(F)cc3)C2)N1c1cccnc1 (stereo not drawn)	NIH3T3 tox 22µM (no result: hNpr1 antagonist, FLuc inh)
CNC(=O)c1cc(C2CC2)nc2onc(C3CCN(C(=O)c4ccccc4Cl)CC3)c12	HEK cytotox inconclusive (no result: GPT2 inh, hNpr1 antagonist, FLuc inh)
CC(C)C(=O)N1CCC(Oc2ncccc2C(=O)N2CCCCC2)C1 (stereo not drawn)	none
O=C(Nc1nccs1)c1ccc2c(c1)OCCN(C1CCC1)C2	NIH3T3 tox inconclusive, HEK cytotox inconclusive, FLuc inh 22µM
Cc1ccc(-c2nc(C(=O)NCc3ccco3)no2)cc1	FLuc inh 16µM
Cn1ccc2c(C(=O)NCc3cccnc3)nc(-c3cnn(Cc4ccccc4)c3)cc21	NIH3T3 tox inconclusive, HEK cytotox 63.1µM
CC(C)c1cccc(NC(=O)Cn2cccc2-c2nc(-c3ccc4c(c3)OCO4)no2)c1	NIH3T3 tox 28µM, HEK cytotox inconclusive
O=C(NC1CC1)c1nc2sccn2c1-c1ccccc1	none (no result: hNpr1 antagonist, FLuc inh)

Screens as filed in PubChem.
